Among the test systems are NCI-H23 lung; NCI-H226 lung; NCI-H322M lung; HOP-62 NSCLC; NCI-H460 lung; NCI-H522 lung; A549/ATCC NSCLC; 786-0 renal; COLO 205 colon; DU-145 prostate; K-562 leukemia; MALME-3M melanoma; MDA-MB-231 breast; RXF 393 renal; SF-268 CNS; SF-295 CNS; SF-539 CNS; UACC-257 melanoma; M14 melanoma; HCT-15 colon.
Common to all, as to experiment: NCI-60 one-dose screen, 48 h (100 = growth as untreated, 0 = no growth, -100 = all killed)
Holding throughout (conditions): 10 µM unless noted

About 83,000 compounds went through this panel and 20% of them were active in at least one assay; those are over-represented in the sample as a whole.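 Compound tested at a single concentration for 48 hours in 96-well plates; a percent growth value below 10 was scored as active.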 A number with no mark means an inactive call. Active and inactive are the calls of the source.

`c1ccc2cc(C[n+]3ccn(CCCCCCCn4cc[n+](Cc5ccc6ccccc6c5)c4)c3)ccc2c1`: the growth in the test with NCI-H23 lung was 14.4%; in the test on NCI-H226 lung, 59.5%; with NCI-H322M lung it was 58.6%; with HOP-62 NSCLC, 32.6%; with NCI-H460 lung, 14.6%; in the test with NCI-H522 lung, 5.87% (active). For the same compound, the growth is 26.7% in the test on A549/ATCC NSCLC; 95.8% in the test on 786-0 renal; 20% in the test with COLO 205 colon; 49.2% in the test on DU-145 prostate; 19.1% with K-562 leukemia; -9.13% (active) in the test on MALME-3M melanoma. In addition, the growth with MDA-MB-231 breast was 49%; in the test on RXF 393 renal it was 74%; in the test with SF-268 CNS it was 34.4%; with SF-295 CNS, 21.6%; in the test on SF-539 CNS it was 33.4%; with UACC-257 melanoma, 15.8%. The growth is 47.1% with M14 melanoma and 82.6% with HCT-15 colon.
`CC(c1cc(Cl)ccc1O)c1cc(Cl)ccc1O`: the growth with NCI-H23 lung is 17.9%; with NCI-H226 lung, 82.5%; with NCI-H322M lung it was 80%; with HOP-62 NSCLC it was 84.3%; in the test on NCI-H460 lung it was 15.7%; in the test on NCI-H522 lung, -39.3% (active). The growth with A549/ATCC NSCLC is 29.3%; in the test on 786-0 renal, 90%; in the test on COLO 205 colon, 41.2%; in the test on DU-145 prostate it was 50.7%; in the test with K-562 leukemia, 28.7%; in the test with MALME-3M melanoma it was 16.5%. For the same compound, the growth with MDA-MB-231 breast is 43.8%; with RXF 393 renal, 49.6%; in the test with SF-268 CNS it was 35%; in the test on SF-295 CNS, 45.9%; in the test on UACC-257 melanoma it was 33%; with M14 melanoma it was 22.7%. Moreover, the growth in the test on HCT-15 colon is 29.7%.
Turning to `CCN(CC)CCCCNc1c2ccccc2[n+](C)c2c1[nH]c1ccccc12`, the growth in the test with NCI-H23 lung was -35.9% (active); with NCI-H226 lung it was -11.8% (active); in the test on NCI-H322M lung, -35.5% (active); in the test on HOP-62 NSCLC, -3.3% (active); in the test with NCI-H460 lung, 3.4% (active); with NCI-H522 lung, -84.7% (active). In addition, the growth is 2.8% (active) in the test on A549/ATCC NSCLC; -7.1% (active) with 786-0 renal; -65.9% (active) with COLO 205 colon; -0.206% (active) in the test with DU-145 prostate; -20.8% (active) in the test with K-562 leukemia; -63.9% (active) in the test with MALME-3M melanoma. Also, the growth was -0.507% (active) in the test on MDA-MB-231 breast; -55.6% (active) in the test with RXF 393 renal; -16.2% (active) with SF-268 CNS; -47.1% (active) with SF-295 CNS; -40.6% (active) with SF-539 CNS; -42.6% (active) in the test on UACC-257 melanoma. The results for the growth in the test on M14 melanoma and in the test on HCT-15 colon were -28.4% (active) and 80.2%, respectively.
`Nc1ccc(S(=O)(=O)Nc2ncccn2)cc1`: the growth was 114% with NCI-H23 lung; 100% with NCI-H226 lung; 120% in the test with NCI-H322M lung; 108% with HOP-62 NSCLC; 108% in the test on NCI-H460 lung; 106% in the test with NCI-H522 lung. Also, the growth with A549/ATCC NSCLC was 100%; with 786-0 renal, 107%; in the test on COLO 205 colon, 114%; with DU-145 prostate, 104%; with K-562 leukemia, 104%; with MALME-3M melanoma, 118%. In addition, the growth with MDA-MB-231 breast was 98.6%; in the test with RXF 393 renal it was 118%; in the test with SF-268 CNS, 108%; in the test with SF-295 CNS, 104%; in the test with UACC-257 melanoma, 105%; in the test with M14 melanoma, 115%. Besides, the growth with HCT-15 colon is 99.1%.
For the compound `c1cnc2n[nH]c(Nc3ncnc4c3sc3ncccc34)c2c1`, the growth was 82.4% in the test on NCI-H23 lung; 93.8% in the test with NCI-H226 lung; 106% with NCI-H322M lung; 90.8% in the test on HOP-62 NSCLC; 96% with NCI-H460 lung; 82.1% in the test on NCI-H522 lung. For the same compound, the growth in the test with A549/ATCC NSCLC is 87.3%; in the test on 786-0 renal it was 106%; with COLO 205 colon it was 107%; in the test on DU-145 prostate, 115%; in the test on K-562 leukemia, 86.8%; with MALME-3M melanoma it was 92.9%. The growth is 97.4% with MDA-MB-231 breast; 99.6% in the test on RXF 393 renal; 108% in the test on SF-268 CNS; 105% in the test on SF-539 CNS; 90.3% in the test on UACC-257 melanoma; 97.4% in the test on M14 melanoma. In the test with HCT-15 colon, the growth was 95.1%.
Turning to `COc1cc2c(cc1OCCCCCn1c(-c3ccc(OCc4ccccc4)cc3)nc3cc(N4CCOCC4)ccc31)N=C[C@@H]1CCCN1C2=O`, the growth in the test on NCI-H23 lung is 15.5%; with NCI-H226 lung it was -41.1% (active); in the test with NCI-H322M lung, 27.8%; in the test with HOP-62 NSCLC, 20%; in the test on NCI-H460 lung, -3.28% (active); in the test with NCI-H522 lung, -4.59% (active). Further, the growth in the test on A549/ATCC NSCLC was 6.91% (active); with 786-0 renal, -22.5% (active); in the test on COLO 205 colon, -14% (active); in the test with DU-145 prostate, 29.7%; with K-562 leukemia, 36.1%; with MALME-3M melanoma it was -29.7% (active). Moreover, the growth with MDA-MB-231 breast was 9.63% (active); in the test on RXF 393 renal, -26.7% (active); in the test with SF-268 CNS, 14.6%; in the test on SF-295 CNS, 7.34% (active); with SF-539 CNS, 11%; with M14 melanoma it was 9.2% (active). In the test on HCT-15 colon, the growth was -22.7% (active).
`COc1ccc(C2=NN(C(=O)c3cc(OC)c(OC)c(OC)c3)C(c3ccc(C#N)cc3)C2)cc1OC` (stereo not given): the growth was 43.2% in the test with NCI-H23 lung; 52.4% in the test with NCI-H226 lung; 36.9% in the test on NCI-H322M lung; 36.1% with HOP-62 NSCLC; 9.81% (active) in the test on NCI-H460 lung; -16% (active) in the test on NCI-H522 lung. Moreover, the growth in the test on A549/ATCC NSCLC was 22%; in the test with 786-0 renal, 25.1%; with COLO 205 colon, -9.28% (active); in the test with DU-145 prostate it was 5.75% (active); in the test on K-562 leukemia it was 20.6%; in the test on MALME-3M melanoma it was 39.5%. Moreover, the growth is 18.2% in the test on MDA-MB-231 breast; -17.2% (active) in the test with RXF 393 renal; 49.3% in the test with SF-268 CNS; -3.96% (active) in the test with SF-295 CNS; -13.3% (active) with SF-539 CNS; 69.2% in the test on UACC-257 melanoma. The growth was -6.86% (active) in the test on M14 melanoma and 26.7% in the test with HCT-15 colon.
As to `Cc1cc(C(C)(C)C)cc(C)c1CC1=NCCN1`, the growth in the test with NCI-H23 lung was 99%; in the test with NCI-H226 lung, 89.2%; in the test with NCI-H322M lung it was 102%; in the test on HOP-62 NSCLC it was 109%; in the test on NCI-H460 lung it was 118%; with NCI-H522 lung it was 106%. Further, the growth in the test on A549/ATCC NSCLC is 104%; in the test on 786-0 renal it was 96.9%; in the test with COLO 205 colon it was 92.6%; in the test with DU-145 prostate it was 107%; in the test on K-562 leukemia, 90.4%; in the test with MALME-3M melanoma it was 99.2%. The growth is 109% in the test with MDA-MB-231 breast; 107% with RXF 393 renal; 100% in the test with SF-268 CNS; 96.3% in the test on SF-295 CNS; 106% with UACC-257 melanoma; 107% in the test with M14 melanoma. Moreover, in the test with HCT-15 colon, the growth is 102%.

The values are drawn from PubChem BioAssay (NCI).
